TSHR antag = Antagonists of the Thyroid Stimulating Hormone Receptor: HTS campaign. Thyrotropin receptor (Homo sapiens), P16473. TSHR-expressing cells, TSH-stimulated cAMP HTRF, 2 h; active compounds read low. hit rate 0.2% among 330,000. AID 504810, 2011. activity change, negative = inhibition, % at 11.5 µM;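 active = activity change below a set negative limit, meaning inhibition stronger than a set level, cut at about -70% in these data; inconclusive = activity change between two set negative limits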
Target sequence (P16473 whole entry, looked up): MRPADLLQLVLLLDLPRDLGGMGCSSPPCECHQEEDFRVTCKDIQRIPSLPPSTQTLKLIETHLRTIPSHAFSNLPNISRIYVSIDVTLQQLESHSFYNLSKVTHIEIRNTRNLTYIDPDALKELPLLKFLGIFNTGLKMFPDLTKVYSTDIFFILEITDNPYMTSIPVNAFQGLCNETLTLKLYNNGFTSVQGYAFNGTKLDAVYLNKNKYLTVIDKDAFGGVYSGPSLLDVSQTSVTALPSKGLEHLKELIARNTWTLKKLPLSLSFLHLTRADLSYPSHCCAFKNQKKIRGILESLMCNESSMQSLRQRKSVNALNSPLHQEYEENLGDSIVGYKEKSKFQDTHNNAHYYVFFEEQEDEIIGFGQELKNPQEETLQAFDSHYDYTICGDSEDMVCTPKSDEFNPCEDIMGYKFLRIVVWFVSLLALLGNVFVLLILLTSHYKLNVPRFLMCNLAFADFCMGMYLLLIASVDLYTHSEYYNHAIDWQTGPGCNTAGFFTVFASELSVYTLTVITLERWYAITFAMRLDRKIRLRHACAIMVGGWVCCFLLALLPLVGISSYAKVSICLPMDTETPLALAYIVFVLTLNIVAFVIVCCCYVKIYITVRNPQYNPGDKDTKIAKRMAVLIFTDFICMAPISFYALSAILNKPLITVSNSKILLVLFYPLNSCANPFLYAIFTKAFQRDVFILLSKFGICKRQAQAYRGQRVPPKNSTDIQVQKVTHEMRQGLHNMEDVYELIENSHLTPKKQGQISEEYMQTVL
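Competitive HTRF cAMP read-out (cryptate anti-cAMP antibody, cAMP-d2; 30 min, room temperature) in freshly harvested TSHR cells. Compounds added before TSH at EC80 (4nM final), followed by 2 hours' incubation at 37 deg C.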
pAkt inh = HTS Assay for Inhibitors of Akt Phophorylation: Primary Screen | Neuro2A IGF-stimulated pAkt S473 HTRF, 20 min; active compounds read low | activity change, % for hits at 50 µM | hit rate 0.32% among 360,000 | AID 651550, 2012; in the data active = activity change below about -80%; inconclusive = mostly about -51% to -80%
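Neuro2A cells (4,500/well, DMEM with 0.5% FBS) were treated with compound at a single 50 µM final concentration, stimulated with 6 nM IGF for 20 min at 37 °C, and lysed. Phospho-Akt Ser473 was read by HTRF as 665/615 ratio ×10^4.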
RXFP1 antagonist = qHTS Assay for Antagonists of the Relaxin Receptor RXFP1; hit rate 0.59% among 350,000; AID 1259400, 2018; HEK293-RXFP1, relaxin-stimulated cAMP HTRF, 30 min; active compounds read low; activity change, negative = inhibition, % at 57.5 µM;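 active = activity change of -60% or lower, but not beyond a set lower limit; inconclusive = change between -60% and -40%, or beyond the set limit; inactive = change above -40%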
RXFP1 ag = qHTS Assay for Agonists of the Relaxin Receptor RXFP1 | HEK293T-RXFP1 cAMP TR-FRET, 30 min; response scale: percent of porcine relaxin response, buffer zero | Potency, µM (top dose mostly 57.5 µM), most hits filed as activators | hit rate 0.3% among 370,000 | Relaxin receptor 1 (Homo sapiens), Q9HBX9; active = well fitted activation curve with a large enough effect; inconclusive = small, poorly fitted or top-dose-only effect; note: nearly all actives have a fitted effect of over 60% in size
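Agonist response is measured as cAMP accumulation in an RXFP1-transfected HEK293T line under PDE4 inhibition. Values are scaled between buffer-only and 29 nM porcine relaxin, and EC50s come from standard Hill equation fits.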
gsp antagonist = qHTS for Antagonists of gsp, the Etiologic Mutation Responsible for Fibrous Dysplasia/McCune-Albright Syndrome: qHTS; gsp-mutant cells, cAMP HTRF, 30 min; Potency, µM (doses to about 76.9 µM), usual class: inhibitors; hit rate 0.4% among 340,000; calls by dose curve; cell line not stated here;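 note: intracellular cAMP measured with PDE inhibitor Ro 20-1724 present during compound exposure; nearly all actives have a fitted effect of over 65% in size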
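HTRF cAMP read-out (cAMP-d2 plus anti-cAMP antibody-K in lysis buffer, 30 min RT). Before lysis, cells are exposed to compounds with […] for 30 min at 37C in DPBS containing Ca/Mg, BSA and Tween 20.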
gsp ag = qHTS for Agonist of gsp, the Etiologic Mutation Responsible for Fibrous Dysplasia/McCune-Albright Syndrome: qHTS; gsp mutant cells, cAMP HTRF, 30 min; Potency, µM (series often up to 76.9 µM), actives largely listed as activators; hit rate 0.13% among 340,000; active = well fitted activation curve with a large enough effect; inconclusive = small, poorly fitted or top-dose-only effect, or another doubt; inactive = no such curve, though single readings can be large or run the other way; cell line not stated here;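 note: phosphodiesterase inhibitor Ro 20-1724 added with compounds to block cAMP breakdown; nearly all actives have a fitted effect of over 60% in size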
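Cells in DMEM/10% FBS with G418 were pretreated with compounds in DMSO plus […] (300 uM stock) for 30 min at 37C. cAMP was measured by HTRF (cAMP-d2 plus anti-cAMP antibody-K) after 30 min at room temperature.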
Numbers stand for hits; i = inactive; ? = inconclusive; nt = no result shown; [ ] = remark or other dose. Shown are actives, neighbours in structure and some others; about 1.3% of the full set was active somewhere.

SMILES	TSHR antag	pAkt inh	RXFP1 antagonist	RXFP1 ag	gsp antagonist	gsp ag
O=C(NNc1ccc([N+](=O)[O-])cc1[N+](=O)[O-])c1ccco1	i	i	i	i	35µM	i
O=C(NCC(=O)N1CCC(Cc2ccccc2)CC1)c1ccccc1F	nt	i	i	nt	nt	i
O=C(COCc1cc(-c2ccco2)on1)Nc1cccc(Cl)c1Cl	nt	nt	i	i	nt	nt
NS(=O)(=O)c1cc2c(cc1Cl)CN(C1CCCCC1)C2=O	nt	nt	i	nt	nt	nt
Cc1c(C)c2c(C)nn(-c3ccccc3)c2[nH]c1=O	i	-108%	i	i	i	i
O=C(NCc1ccccc1)C(=O)Nc1c2c(nn1-c1ccc(F)cc1)CSC2	nt	nt	-79	i	nt	nt
CCc1ccc(-c2n[nH]nc2C2=CC(=O)C[C@H](c3ccc(F)cc3)C2)cc1	nt	i	i	nt	nt	?
CCCN1CCN(CCCNC(=O)c2cc3c(s2)-c2ccccc2OC3)CC1	-72	i	i	i	i	i
O=C1CCC/C(=N\NC(=O)COc2ccc(Cl)cc2)C1	i	i	i	i	i	i
COc1ccc(C(=O)Oc2ccc(Br)cc2C(=S)N2CCOCC2)cc1	i	i	-67	i	i	i
CN1CCC(N(Cc2cccs2)c2ccccc2)CC1	nt	nt	i	nt	nt	nt
CCOC(=O)Nc1ccc2c(c1)N(C(=O)CCN1CCN(CCO)CC1)c1ccccc1S2	nt	-124%	i	nt	i	i
COc1cccc(-c2nnc(NC(=O)c3ccc(S(=O)(=O)N4CC(C)OC(C)C4)cc3)o2)c1 (stereo unspecified)	i	i	i	i	35.5µM	i
CCc1c(C)c2c(C)nn(-c3ccccc3)c2[nH]c1=O	i	i	i	i	i	i
O=C(COC(=O)c1ccc(O)cc1O)Nc1cc(-c2ccccc2)nn1-c1ccccc1	i	i	-73.3	i	35.5µM	i[15.4 µM]
COc1cccc(NC(=O)c2cncs2)c1	i	i	i	i	i	i
CSc1sc(C)cc1C=O	i	i	i	i	i	i[15.4 µM]
O=C(NC1CC1)c1ccc2sc([C@H]3C[C@H](O)[C@@H](CO)O3)nc2c1	nt	i	nt	nt	nt	nt
CN(C)CCOC1=Cc2ccccc2Sc2ccc(Cl)cc21	nt	nt	i	nt	nt	nt
COC(=O)c1ccccc1Nc1ccnc(Cl)n1	nt	i	i	nt	i	i[15.4 µM]
Cc1cc(C)cc(NC(=O)Cn2nnc(C(=O)NCc3ccc(F)cc3)c2N)c1	i	i	i	i	i	i
CCOC(=O)Nc1ccc2c(c1)N(C(=O)CCN1CCN(C)CC1)c1ccccc1S2	i	i	i	i	i	i
CCCC[C@]12Cc3cc(C#N)ccc3C(O1)c1c(cc(C)n(Cc3ccccc3)c1=O)O2	nt	nt	nt	3.2µM	nt	nt
O=C(O)CCCC(=O)Nc1ccccc1SCCS(=O)(=O)c1ccc(Cl)cc1	i	i	i	i	i	i[15.4 µM]
O=C(Nc1ccc(C(O)(C(F)(F)F)C(F)(F)F)cc1)c1ccc(Cl)c([N+](=O)[O-])c1	i	i	-89	i	35µM	i
SMILES	TSHR antag	pAkt inh	RXFP1 antagonist	RXFP1 ag	gsp antagonist	gsp ag
Cc1oc(-c2ccc(F)cc2)cc1-c1nn2c(-c3ccoc3C)nnc2s1	i	-109%	i	i	i	i
O=[N+]([O-])c1cccc(S(=O)(=O)Nc2nc3ccccc3nc2Nc2cccc(S(=O)(=O)N3CCCCC3)c2)c1	?	i	i	i	18µM	i
COc1ccccc1C1c2ccc3ccccc3c2Oc2ncn(CCN(C)C)c(=N)c21 (stereo unspecified)	i	i	-79	i	i	i[15.4 µM]
O=C1CCC[C@@H]2Cc3[nH]c4c(Cl)ccc(Cl)c4c3[C@@H]3CCN1[C@H]23	i	i	nt	i	i	nt
COCCNC(=O)/C(C#N)=C/c1c(N2CCCCCC2)nc2c(C)cccn2c1=O	i	i	i	i	i	i[15.4 µM]
CCOC(=O)c1c(C)[nH]c(C)c1C(=O)COC(=O)CSc1ccc(C)cc1	nt	i	i	nt	i	i
O=C(N/N=C/C=C/c1ccco1)c1ccccc1Cl	i	i	-81.7	i	i	?
CCOC(=O)CN1C(c2ccccc2O)Nc2ccc(Br)cc2C1c1ccccc1 (stereo unspecified)	i	i	-72.5	i	i	i[15.4 µM]
CC(=O)c1ccc(N=Nc2ccc(C)cc2)cc1	i	i	i	i	i	i
CCOc1cc(C(=O)NCC(=O)N2CCC3(CC2)NCCc2[nH]cnc23)cc(OCC)c1OCC	i	i	-119	i	i	i
COc1ccc(NC(=O)c2cccn2-c2nnc(N3CCCCC3)s2)c(OC)c1	nt	nt	i	i	nt	nt
COc1ccc(-c2nc(SC(C)C(=O)NC3CC3)n[nH]2)cc1 (stereo unspecified)	i	i	i	i	i	i
Cc1nc2ccc(NC(=O)c3cccc(S(=O)(=O)N(C)c4ccccc4)c3)cc2s1	i	i	nt	i	35µM	i
Cc1c(C(=O)N(C)C)sc(NC(=O)c2cc([N+](=O)[O-])cc([N+](=O)[O-])c2)c1C#N	i	i	i	i	40µM	i
Cc1ccc(CNC(=O)C2CCN(S(=O)(=O)c3ccc4c(c3)CCCN4C(=O)C3CCC3)CC2)cc1	nt	nt	i	i	nt	nt
Cc1oc(-c2cc(F)ccc2F)nc1CN1CCN(c2ncnc3ccccc23)CC1	i	i	i	i	?	i
Cc1ccc(C(=O)NCCNc2nc3cc(C)c(C)cc3cc2C)cc1	i	i	i	i	i	22µM
COc1cc(C2C(C#N)=C(N)N(Nc3ccccc3)C3=C2C(=O)CC(C)(C)C3)ccc1OCc1cccc(F)c1 (stereo unspecified)	i	-91.9%	i	i	i	i
CCOC(=O)c1ccc(C(=O)OCC)nc1	i	-106.4%	i	i	i	i
COc1cc(C(=O)Nc2cccc(-c3nc4cc(C)ccc4o3)c2C)cc(OC)c1OC	i	-105%	i	i	i	i
Cc1ccc(S(=O)(=O)Nc2ccccc2C=Nc2cccc(C)c2C)cc1	i	i	-66	i	i	i[15.4 µM]
Clc1ccc(-c2csc(NNC3=NCCCCC3)n2)cc1	i	-111%	i	i	i	i
[O-][n+]1cccc(/C(Cl)=N/OC[C@@H](O)CN2CCCCC2)c1	nt	nt	i	nt	nt	nt
CCn1ccc(C(=O)Nc2cccc(Cl)c2)n1	i	i	i	i	i	i
COc1ccccc1NS(=O)(=O)c1ccc2[nH]c(=S)oc2c1	i	i	i	nt	i	i[15.4 µM]
S=c1nc(SCc2ccccc2)[nH]c2ccccc12	i	i	i	28µM	i	i[15.4 µM]
Cn1nnnc1-c1cc(Br)ccc1NC(=O)c1ccccc1	i	-104%	i	?	i	?

Bioassay records as filed in PubChem.
